A selection: hits, their analogues and other compounds. The true share with any hit is near 6.7%.
MCF10A rereplic = induces DNA re-replication in MCF 10a normal breast cells; 2.9% of 350,000 active; AID 624296; Potency, µM (top dose mostly 46.1 µM), for the others: at the top dose activity, positive = re-replication, most hits filed as activators; MCF 10A DNA re-replication, Hoechst nuclear intensity, 48 h; also: % of control where 0% means no effect; nearly all actives have a fitted effect of over 50% in size
KB-V1 MDR tox = kills drug-selected multidrug resistant KB-V1 cells; KB-V1 MDR cells viability, CellTiter-Glo, 72 h; 3.4% of 400,000 active; Potency, µM (titrated, usually from 46.1 µM), most hits filed as cytotoxic; also: % is scaled to controls: 0 for no effect and ±100 for the full control effect; nearly all actives have a fitted effect of over 60% in size
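KB-V1 cells (P-gp-expressing MDR subline of KB-3-1) in phenol-red-free DMEM with 10% FBS were exposed to library compounds over a concentration series for 72 h at 37 degrees C. Viability read by CellTiter-Glo luminescence; concentration-effect curves fitted after normalization.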
SW480 rereplic = inducers of DNA re-replication in SW480 colon cancer cells. SW480 DNA re-replication, Hoechst DNA content imaging, 48 h. Potency, µM (top dose mostly 46.1 µM), for the others: top-dose re-replication activation, hits mostly activators. 1.8% of 340,000 active. AID 624297; also: % of control where 0% means no effect; nearly all actives have a fitted effect of over 55% in size
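First, 250 cells per well were seeded. Next, compound or vehicle (23 nL) was pinned in, plates sat 48 hr at 37 C. Finally Hoechst was added for 40 min before fluorescence scanning.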
PINK1 modulator = changes PINK1 expression; PINK1 immunofluorescence, high-content cytometry, 24 h; Potency, µM (doses to about 76.6 µM), inactives show at the highest dose activation (PINK1 increase), hits mostly activators; 0.2% of 410,000 active; active = well fitted activation curve with a large enough effect; inconclusive = small, poorly fitted or top-dose-only effect; cell line not stated here; also: % of control where 0% means no effect; nearly all actives have a fitted effect of over 65% in size
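Readout is PINK1 immunofluorescence, quantified alongside mitochondrial, cell and nuclear markers by laser-scanning microplate cytometry. Cells from a stable line were exposed to compound titrations (5 concentrations) for 24 hours, with CCCP controls.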
KB-3-1 tox = kills parental KB-3-1 adenocarcinoma cells | KB-3-1 viability, CellTiter-Glo ATP luminescence, 72 h | Potency, µM (titrated, usually from 46.1 µM), actives largely listed as cytotoxic | 1.4% of 400,000 active | AID 1347075; also: % is scaled to controls: 0 for no effect and ±100 for the full control effect; nearly all actives have a fitted effect of over 60% in size
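Using CellTiter-Glo luminescence, growth of non-resistant KB-3-1 adenocarcinoma cells is assessed 72 h after pin-tool compound addition at 37 °C. Normalized responses across the concentration series yield fitted curves.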
Numbers without * were called inactive; i = inactive; ? = inconclusive; nt = not tested or not shown; ! = a repeat was not active; [ ] = dose if it differs, or a comment. Unless noted, calls follow the shape of the dose curve; as a rule, active = well fitted curve in the direction sought with a large enough effect; inconclusive = small, poorly fitted or top-dose-only effect, or another doubt; inactive = no such curve, though single readings can be large; an effect the other way counts as inactive or inconclusive. Potency is read from the fitted curve at half-maximal effect.

SMILES	MCF10A rereplic	KB-V1 MDR tox	SW480 rereplic	PINK1 modulator	KB-3-1 tox
CC1CC(C)CN(S(=O)(=O)c2ccc(NC(=O)c3ccc(=O)[nH]c3)cc2)C1 (configuration not stated)	5.8µM*	i	?	15.9%	4.61µM*
Cc1cccc(Cn2c(=O)n(CC3CCC(C(=O)N4CCOCC4)CC3)c(=O)c3sccc32)c1 (configuration not stated)	nt	i	nt	2.6%	i
Cc1c(C(=O)NCc2cccc(F)c2)sc2ncnc(NCC3CCCO3)c12 (configuration not stated)	nt	nt	nt	0.5%	nt
CCOC(=O)c1[nH]c(C)c(C(=O)N2CCN(c3ccc(F)cc3)CC2)c1C	2.3%	?	-7.2%	0.3%[38.3 µM]	i
Cc1cc(C(=O)NNc2ccc(Cl)cc2)no1	7.31µM*	i	11.4%	2.7%	?
O=C1CCC[C@@H]2[C@H](Cc3ccccc3)[C@@H](O)C[C@@H]3CCN1[C@@H]32	-45.2%	14.6µM*!	8.8%	0.9%	?
Cc1ccc(NNC(=O)c2cc(C)on2)c(C)c1	19.7%	i	-9.8%	2.8%	i
COC(=O)c1ccc(NC(=O)CN2C(=O)c3cccc4cccc2c34)cc1	nt	i	nt	1.9%	i
CCSc1nc(-c2ccccc2)c(C#N)c(=O)[nH]1	7.31µM*	i	19.7%	2.1%[38.3 µM]	i
O=c1n(Cc2ccc(Cl)cc2)nc2n1-c1ccccc1OC2	nt	i	nt	0.1%	i
O=C(COc1ccccc1)N/N=C/c1ccc([N+](=O)[O-])o1	8.8%	i	-2.2%	?	14.6µM*
CCOC(=O)C(C)(C)Sc1ncnc2nc[nH]c12	-0.9%	i	-1.2%	-7.5%[38.3 µM]	i
COC(=O)c1ccc(-c2ccco2)n1Cc1nc(-c2ccc(OC)c(OC)c2)oc1C	18.4µM*	i	14.7%	-1.2%	?
O=C(Oc1ccccc1)N1CCC2(CCCN(c3ccc(-c4ccccc4)cc3)C2)CC1	nt	nt	nt	0.2%	nt
CC(C)Cc1ccc(C(C)C(=O)Nc2ccccc2O)cc1 (configuration not stated)	12.0%	?	-70.9%	?	20.6µM*
Cc1cccc(C)c1-n1nnnc1-c1nc2cc3ccccc3cc2[nH]c1=O	nt	6.51µM*	nt	-0.4%	1.03µM*
COc1ccc(N2CCN(C(=O)CNC(=O)Cc3ccccc3)CC2)cc1	0.1%	nt	5.8%	7.8%	nt
Cc1ccc(-n2c(C)cc(C(=O)Cn3nc(C(=O)O)c4ccccc4c3=O)c2C)cc1	-6.3%	?	7.9%	0.9%	i
COc1cccc(NC(=O)C(Sc2nnc3ccccn23)c2ccccc2)c1 (configuration not stated)	?	20.6µM*	-2.7%	4.8%	i
Cc1c(NC(=O)/C=C/c2cn(-c3ccccc3)nc2-c2ccc(F)cc2)c(=O)n(-c2ccccc2)n1C	18.4µM*	i	18.4%	4.3%	?
CCN1CCCc2cc(CN(CCN3CCOCC3)C(=O)Nc3ccc(C)c(C)c3)ccc21	?	20.6µM*	3.9%	3.5%	i
CNC(CC(C)C)C(=O)NC1C(=O)NC(CC(N)=O)C(=O)NC2C(=O)NC3C(=O)NC(C(=O)NC(C(=O)O)c4cc(O)cc(O)c4-c4cc3ccc4O)C(O)c3ccc(c(Cl)c3)Oc3cc2cc(c3OC2OC(CO)C(O)C(O)C2OC2CC(C)(N)C(O)C(C)O2)Oc2ccc(cc2Cl)C1O (configuration not stated)	?	i	1.7%	-0.6%	i
CN(C)CCN1C(=O)c2oc3ccccc3c(=O)c2C1c1cccc(Br)c1 (configuration not stated)	-0.2%	10.3µM*	-7.4%	-1.4%[38.3 µM]	i
Cn1cc(C(=O)N/N=C/C(Br)=C/c2ccccc2)ccc1=O	25.9µM*	i	?	2.2%	?
Cc1ccc(-c2nc3cccnc3o2)cc1NC(=O)COc1ccc(C(C)(C)C)cc1	18.4µM*	?	?	25.2%	?
SMILES	MCF10A rereplic	KB-V1 MDR tox	SW480 rereplic	PINK1 modulator	KB-3-1 tox
CC(C)(C)N(NC(=O)Nc1ccc(Cl)c(Cl)c1)C(=O)c1ccccc1	?	23.1µM*	-3.3%[9.22 µM]	?	?
CCCOc1ccc(NC(=O)CC2C(=O)N(c3cccc(OC)c3)C(=O)N2Cc2cccs2)cc1 (configuration not stated)	nt	nt	nt	2.4%	nt
Cc1nnc2n(-c3ccccc3)c(=O)c3c4c(sc3n12)CC(C)CC4 (configuration not stated)	4.3%	8.2µM*	-2.1%	-2.1%[38.3 µM]	i
CCOc1ccc(S(=O)(=O)N2CCCC(C(=O)Nc3cc(C)cc(C)c3)C2)cc1 (configuration not stated)	?	i	4.0%	6.1%	i
NC(=O)C1CCN(Cc2nc3ccccc3c(=O)[nH]2)CC1	425.2%[0.0737 µM]	i	-2.1%	-1.6%	i
O=C(Nc1ccccc1N1CCOCC1)c1ccc([N+](=O)[O-])s1	?	?	16.4µM*	2.1%	?
COC(=O)c1cccc(C23CC4(C2)[C@H](CN(Cc2ccc(C(F)(F)F)cc2)[C@@H]4c2ccccc2)C3c2ccc(C(F)(F)F)cc2)c1 (some centres not stated)	-0.1%	i	-0.5%[9.22 µM]	3.9%	13µM*
CC(C)n1nnnc1SCC(=O)N(C)C1CCS(=O)(=O)C1 (configuration not stated)	7.8%	?	-21.6%	0.9%	i
CC(=O)c1sc(Nc2ccc(Oc3ccccc3)cc2)nc1C	nt	i	nt	3.4%	i
Cc1cccc(C)c1OCC(O)CNS(=O)(=O)c1ccccc1C(=O)N1CCCCC1 (configuration not stated)	10.1%	4.61µM*	0.4%	?	i
COc1cc2c(cc1OC)C(C)N(C(=O)c1cc(C)on1)CC2 (configuration not stated)	1.3µM*	4.61µM*	0.731µM*	?	?
Cn1c(=O)c2[nH]c(Br)nc2n(C)c1=O	-3.0%	nt	0.4%	nt	nt
Cc1ccc(Cn2c(SCc3ccc(C(=O)NC4CCCCC4)cc3)nc3ccncc32)cc1	nt	?	nt	1.4%	?
COc1ccc(OC)c(/C=N/NC(=O)c2[nH]nc3c2CCc2ccccc2-3)c1	23.1µM*	i	?	0.0%	i
COc1ccc(CCn2c(NN=C(C)C)nc3c2c(=O)[nH]c(=O)n3C)cc1	-6.1%	i	2.6%	2.3%	i
COc1ccc(/C=N/NC(=O)c2c(C)nc3ccc(Br)cn23)cc1OC	?	i	42.6%	2.7%	i
Cc1ccc(-c2cccc(C(=O)NCc3ccccc3)n2)c2ccccc12	?	?	16.4µM*	11.9%	?
Cc1cccc(NS(=O)(=O)c2cc(C(=O)OC(C)C(=O)NCc3ccc4c(c3)OCO4)ccc2C)c1 (configuration not stated)	17.1%	14.6µM*	14.8%	0.2%	i
O=C(NCCC1=CCCCC1)C1CCC(CNS(=O)(=O)c2ccccc2)CC1 (configuration not stated)	?	8.2µM*	-92.4%	13.9%	i
COC(=O)c1sc(NC(=O)c2ccc([N+](=O)[O-])o2)c(C#N)c1C	2.91µM*	i	3.26µM*	?	?
CC[C@H](c1ccc(O)cc1)[C@@H](CC)c1ccc(O)cc1	11.4µM*	nt	1.5%[20.6 µM]	nt	nt
COc1ccc(Nc2ncc3nc(-c4cccs4)c(=O)n(Cc4cccc(OC)c4)c3n2)cc1	nt	nt	nt	2.51µM*	nt
COc1ccc(-c2nc(CCl)cs2)cc1	?	i	-4.7%	-0.8%	i
COCCn1c(SCC(=O)Nc2ccc(OC)c(S(N)(=O)=O)c2)nc2ccccc2c1=O	-4.1%	i	-4.5%	-0.2%	i
CC1(C)OC(=O)C2=C(C[C@@H](C3CC3)O[C@@H]2C2CC2)O1	nt	i	nt	-1.0%	i
O=C1CC(/C=C/c2ccco2)=Nc2ccccc2N1	3.6%	i	5.9%	0.2%	i

Screening results deposited in PubChem BioAssay by National Center for Advancing Translational Sciences (NCATS).
